High-throughput results (PubChem BioAssay)
A340 absorber = compounds absorbing at 340 nm | 65,000 tested, under 10 active | compound absorbance at 340 nm, fold over control | fold change at 10 µM;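 active = at 10 µM dose, initial 340 nm absorbance at least 2 fold that of control wells; inactive = change under 2 fold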;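 also: initial absorbance extrapolated from kinetic A340 decline of NADH oxidation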
PMK inhibit = S. pneumoniae PMK inhibition; inhibition, % at 10 µM; purified PMK, PK/LDH-coupled NADH absorbance 340 nm; hit rate 0.49% among 65,000; AID 539;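 active = top-ranked compounds by inhibition in the single 10 µM screen, taking a fixed number of the strongest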;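 also: 0% = full reaction with DMSO carrier and 100% = background rate without enzyme reaction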
MK inhibit = blocks S. pneumoniae mevalonate kinase; purified MK, PK/LDH-coupled NADH absorbance 340 nm; hit rate 0.48% among 65,000; inhibition, % at 10 µM;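 active = ranked among the strongest by inhibition in the single 10 µM screen, a fixed top-ranked set picked for dose follow-up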
Spn DPM-DC inh = blocks S. pneumoniae diphosphomevalonate decarboxylase; purified DPM-DC, PK/LDH coupled NADH fluorescence; AID 556; calls only at 10 µM; hit rate 0.49% among 65,000;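 active = the 320 compounds with the highest percent inhibition in the single-dose primary screen, excluding strongly autofluorescent ones, cut at about 32% in these data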;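 also: kinetic rate of NADH fluorescence loss reporting ADP formed by the decarboxylase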
NADH enzymes = inhibitors of enzymes used to reach an NAD/NADH endpoint; coupled PK/LDH NADH assays, four targets; hit rate 0.02% among 65,000; AID 774; IC50, µM (highest dose often 10 µM), for the others: at the highest dose inhibition;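 active = single-dose screening hits from any of four coupled enzyme assays that gave an IC50 when retested across doses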;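 also: the DPM-DC format reads NADH fluorescence rather than 340 nm absorbance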
Fluor 339 460 = intrinsic fluorescence of library compounds, ex339/em460 – biochemical, MLSMR library, data from DPM-DC assay, artefact control, profiling panel | compound autofluorescence, ex339/em460 nm, NADH buffer; hits give high values; 1 = no-compound wells, NADH background | fluorescence fold increase at 10 µM | hit rate 5.5% among 65,000;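 active = at 10 µM, mean starting fluorescence two-fold or more over control wells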;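 also: signal is the first read of a kinetic run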
The depositor's hits bear a star; i = inactive; · = not tested or not shown; + = active, no number. Hits are enriched below; roughly 6.8% of the tested compounds scored in any of these assays.

SMILES	A340 absorber	PMK inhibit	MK inhibit	Spn DPM-DC inh	NADH enzymes	Fluor 339 460
c1coc(C2Nc3ccccc3-c3nc4ccccc4n32)c1 (centres undefined)	1.1	11	1	·	6%	2.3*
c1ccc(-n2nc3c(ccc4cnnc43)[nH]2)cc1	1	5	13	·	9%	4*
CCCc1cc(-c2ccc(O)c(OCC)c2)c(C#N)c(N)n1	1.1	0	9	i	4%	1.7
c1ccc(-c2oc3ncnc(NCCCn4ccnc4)c3c2-c2ccccc2)cc1	1.1	16	0	·	8%	3.7*
Cc1cccc(-n2c(=O)[nH]c3c(C(N)=O)nc(C(C)C)nc32)c1	1	10	0	·	5%	5*
CCCCCn1c(-c2ccco2)nc2nc3ccccc3nc21	1.1	0	0	·	0%	3.9*
CCNC(=O)Cc1ccc(NS(=O)(=O)c2ccc(F)cc2)cc1	0.99	0	0	i	0%	1.1
COc1oc(-c2ccccc2)nc1C(F)(F)F	1	0	10	i	2%	1.1
C=CCn1c(N)c(C(=O)NCC2CCCO2)c2nc3ccccc3nc21 (centres undefined)	1	7	9	·	8%	3.8*
COc1ccc(-c2ccc(-c3noc(-c4cccc(OC)c4)n3)c(OC)n2)cc1	1.1	5	12	·	9%	3.8*
Cc1nc2c(=O)n(C)c(=O)[nH]c2n1Cc1ccccc1	0.99	9	0	i	4%	1.4
CCOc1ccc(Nc2oc(-c3ccco3)nc2C#N)cc1	1.1	0	9	i	3%	1.3
CCN1C(=O)CC(c2ccco2)Sc2ccccc21 (centres undefined)	1	1	2	i	1%	1.1
CCCCC(CC)Cn1c(N)c(C#N)c2nc3ccccc3nc21 (centres undefined)	1	12	3	·	8%	5*
Nc1nc(-c2cccc(NS(=O)(=O)c3ccccc3)c2)cs1	0.99	0	4	i	1%	1
c1csc(-c2nnsc2-c2nc3ccccc3[nH]2)c1	1	8	2	i	3%	1.2
CCCc1ccc(OCc2ccc(C(=O)N3CCN(c4ccccn4)CC3)o2)c(OC)c1	1.1	0	3	i	1%	1.1
COCCNc1oc(-c2ccc(F)cc2)nc1C#N	1.1	5	0	·	3%	2.4*
COC(=O)c1sc2nc(N3CCCCC3)c3c(c2c1N)CC(C)(C)N(C)C3	1.1	2	0	·	1%	2.3*
Cn1c(N)c(S(=O)(=O)c2ccc(Br)cc2)c2nc3ccccc3nc21	1.1	7	2	·	5%	3.8*
CCOC(=O)c1c(NC(=O)CN2CCOCC2)sc2c1CC(C)(C)OC2	1	0	3	i	1%	1.1
Clc1ccccc1-c1nnc2sc(-c3ccc4c(c3)OCO4)nn12	1	11	20	i	17%	2.6*
CCOC(=O)N1CCC(NC(=O)c2cc3c(-c4cccc(OC)c4)nn(C)c3s2)CC1	1	9	5	i	12%	3.9*
Cn1cc(NC(=O)c2cc(NC(=O)c3cc(NC=O)cn3C)cn2C)cc1C(=O)NCCC(=N)N	1	5	5	i	5%	1
Cc1c(C(=O)Nc2ccc(F)cc2)oc2ccc(S(=O)(=O)N3CCCC3)cc12	1	12	7	i	7%	1.1
SMILES	A340 absorber	PMK inhibit	MK inhibit	Spn DPM-DC inh	NADH enzymes	Fluor 339 460
CCCCC1CC1C(=O)Nc1ccc(OC)c(OC)c1 (centres undefined)	1	2	2	i	1%	1
CCOC(=O)c1sc(=NC(=O)c2ccc(S(=O)(=O)N3CC(C)OC(C)C3)cc2)n(C)c1C (centres undefined)	1	17	11	i	9%	3.9*
COc1cc(C(=O)OCC(=O)c2cc(C)n(C)c2C)cc(NC(=O)c2ccco2)c1OC	1.1	10	0	i	11%	2.9*
O=C(O)CS(=O)(=O)CC(=O)O	1	0	7	i	2%	1.1
CC(=O)OCC(=O)c1ccc2ccn(C(C)=O)c2c1	1	16	0	·	2%	3.4*
Cc1c2c(n3c(nc4ccccc43)c1C#N)N(Cc1cccnc1)CC2	1.1	7	0	·	4%	5*
CCC1(C)Cc2nc3sc(C(=O)O)c(N)c3cc2CO1 (centres undefined)	1.1	0	4	i	1%	1.1
O=C(C1Cc2ccccc2CN1S(=O)(=O)c1cccs1)N1CCCCC1 (centres undefined)	1	9	4	i	5%	1.1
CCOc1ccc(-n2nc(C(=O)N3CCOCC3)c3ccccc3c2=O)cc1	1	11	0	i	8%	0.92
CC(C)n1c(=NC(=O)c2ccco2)c(C#N)cc2c(=O)n3ccccc3cc21	1	9	2	·	2%	2.9*
COc1ccc2nc(NC(=O)C3CCCN(S(=O)(=O)c4cccc5nonc45)C3)sc2c1 (centres undefined)	1	15	70*	i	28%	1
Cc1ccc(NC(=O)N2CCCC2C(=O)NCCc2ccccc2)cc1 (centres undefined)	1	16	8	i	11%	1.1
O=C1c2cccnc2C(=O)N1Cc1ccc(F)cc1	1	16	3	i	6%	1
CCC(CO)NC(=O)c1cccc(S(=O)(=O)N2c3ccccc3CC2C)c1 (centres undefined)	0.97	9	1	i	3%	1
CC(C)c1nc(N2CCOCC2)c(C#N)c2c1CCCC2	1	1	10	·	6%	2.1*
O=C(CN1CCN(c2ccccc2F)CC1)c1ccc2cc[nH]c2c1	1.1	2	1	·	2%	2.1*
O=C(NCc1cn2ccccc2n1)c1ccccc1	0.99	12	52*	i	21%	1
O=C(O)c1cc(S(=O)(=O)O)ccc1O	1	3	1	i	1%	1.3
O=C(Nc1ccc(-c2nc3cccnc3s2)cc1)c1ccc(Br)o1	1.1	9	3	·	6%	2.2*
Cc1cccc(N2CCN(c3nc4ccc(Cl)cc4n4cnnc34)CC2)c1C	1.1	10	8	·	9%	2.1*
COc1ccccc1-n1cc(C(=O)NCC(=O)N2CCN(c3ccccn3)CC2)c2ccccc2c1=O	1	0	4	i	1%	1.2
Cc1c(C)c2cc(Cl)c(OCc3nn[nH]n3)cc2oc1=O	1.1	9	5	·	7%	3.8*
CCOC(=O)N1CCN(C(=O)Cn2nc(-c3ccc(Cl)cc3)ccc2=O)CC1	1	25*	0	i	8%	1.1
COc1cc(CCC(=O)N2CCN(S(=O)(=O)c3ccc(C)c(C)c3)CC2)cc(OC)c1OC	0.99	18	0	i	6%	1
COc1ccccc1NC(=O)Cn1nnc(-c2ccccc2NC(=O)c2cccs2)n1	1	15	21	i	12%	1.5
CCOc1ccc(S(=O)(=O)Nc2ccccc2C(=O)Nc2ccccc2N2CCOCC2)cc1	0.99	10	1	i	2%	1
